# The sample as a whole holds a higher share of hits than the screen did.
# ERK EGF inh: blocks ERK signaling stimulated by EGF | Potency, µM (titrated, usually from 11.5 µM), for inactives: top-dose activity change, negative = inhibition, most hits filed as inhibitors | HEK293-V1b, EGF-stimulated phospho-ERK AlphaScreen | actives 0.41% (n = 130,000) | AID 1454;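 note: plate controls were stimulated vehicle wells for no effect and unstimulated vehicle basal for full effect; nearly all actives have a fitted effect of over 55% in size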
#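 Phospho-ERK1/2 measured by AlphaScreen (SureFire) after 5 min 25 nM EGF stimulation of V1b-expressing HEK293 cells preincubated 30 min at 37C with titrated compounds; data scaled to DMSO and EGF controls, Hill-fitted AC50.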
# NPSR antag: antagonists of human neuropeptide S receptor cAMP signaling | CHO-NPSR cells, cAMP TR-FRET, antagonist mode | Potency, µM (doses to about 38.3 µM), for the others: at the top dose activity change, negative = inhibition, most hits filed as inhibitors | actives 1% (n = 220,000) | AID 1461; note: nearly all actives have a fitted effect of over 50% in size
# Target sequence (Q6W5P4 whole entry, looked up): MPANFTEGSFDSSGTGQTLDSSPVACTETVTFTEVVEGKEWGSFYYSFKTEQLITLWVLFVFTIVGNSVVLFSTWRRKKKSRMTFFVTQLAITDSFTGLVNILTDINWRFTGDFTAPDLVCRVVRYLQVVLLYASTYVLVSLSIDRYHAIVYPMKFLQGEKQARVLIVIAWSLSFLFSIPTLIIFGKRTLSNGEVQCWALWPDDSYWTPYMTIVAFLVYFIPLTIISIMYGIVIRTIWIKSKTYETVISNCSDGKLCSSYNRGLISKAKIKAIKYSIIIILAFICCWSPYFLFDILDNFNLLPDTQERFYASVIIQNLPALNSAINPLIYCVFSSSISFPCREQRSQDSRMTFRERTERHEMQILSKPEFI
# * hit, by the source's call; ? = inconclusive; · = not tested or not shown; [ ] = remark or other dose. Calls come from the whole dose curve; as a rule, active = well fitted curve in the direction sought with a large enough effect; inconclusive = small, poorly fitted or top-dose-only effect, or another doubt; inactive = no such curve, though single readings can be large; an effect the other way counts as inactive or inconclusive. Unless noted, % is set by controls: 0 for no effect and ±100 for the full control effect; potency is the fitted concentration of half-maximal effect.
SMILES,ERK EGF inh,NPSR antag
Oc1c(C(c2ccc(Cl)cc2)N2CCCC2)cc(Cl)c2cccnc12 (configuration not stated),2%,-57%
CS(=O)(=O)c1ccc(C(O)C(CO)NC(=O)C(Cl)Cl)cc1 (configuration not stated),10%,·
Cn1c(-c2nc(-c3ccccc3)cs2)nc2ccccc21,14%,·
O=C(O)c1cccc(NC2=C(N3CCOCC3)C(=O)c3ccccc3C2=O)c1,6%[57.5 µM],48%
OC(CNCCC1C=Nc2ccccc21)Cn1c2ccc(Cl)cc2c2cc(Cl)ccc21 (configuration not stated),22µM*,10µM*
CC1(C)C(=O)C(c2ccccc2)=C2CN3C(=O)N(CCc4ccccc4)C(=O)C3(Cc3ccc(C(F)(F)F)cc3)C=C21 (configuration not stated),1%,·
COC(=O)[C@H]1[C@@H]2C[C@H]3c4[nH]c5ccccc5c4CCN3C[C@@H]2CC[C@@H]1O,-10%,·
COc1cccc([C@@H]2Oc3ccc(Br)cc3C[C@H]2OC(=O)NCCc2ccc(OC)c(OC)c2)c1,9%,·
COC(=O)CC1C(C)(C)C(O)C2CC3=C4C=C(OC)OC(c5ccoc5)[C@]4(C)CCC3[C@@]1(C)C2=O (some centres not stated),9%,·
O=C(Nc1ccc(-c2csc(Nc3cccc(C(F)(F)F)c3)n2)cc1)c1ccccc1,?,-40%
Cc1ccc(-n2c(C)cc(C3N=C(N)Nc4nc5ccccc5n43)c2C)c(C)c1 (configuration not stated),·,10µM*
COc1c(C2=CC(=O)N(C)C2=O)c2c(n1C)C(=O)c1ccccc1C2=O,-5%,·
O=C(N/N=C/c1cc(Cl)cc([N+](=O)[O-])c1O)NC12CC3CC(CC(C3)C1)C2,?,10µM*
Oc1c(Br)cc(C=Nc2ccc3nc(-c4ccccc4)[nH]c3c2)c(O)c1Br,-4%[57.5 µM],10µM*
O=[N+]([O-])c1cc(S(=O)(=O)N2CCCC2)ccc1NN=C1CCCCC1,-2%,-11%
NCCC[C@@H](CC(=O)N[C@@H]1CCCC[C@H]1C(=O)N[C@H](CC(=O)N[C@@H](CCC(=O)O)CC(=O)O)Cc1ccccc1)NC(=O)C[C@H](Cc1ccccc1)NC(=O)[C@@H]1CNCC[C@H]1N,2%,·
CC(=O)N(C1=C(Cl)C(=O)c2ccccc2C1=O)C1CCCCC1,25µM*,6.3µM*
COC(=O)C1(Cc2ccccc2)C=C2C(=C(C(C)C)C(=O)C2C)CN1 (configuration not stated),3%,·
Cc1[nH]n(-c2ccccc2)c(=O)c1N=Nc1ccc2c(c1)OCCO2,13µM*,-27%
O=C(O)c1ccc2cc(-c3ccc(O)c(C45CC6CC(CC(C6)C4)C5)c3)ccc2c1,25µM*,·
Oc1ccc(Nc2ncnc3scc(-c4ccccc4)c23)cc1,22µM*,-7%
CC(C)N=C(N)/N=C(\N)Nc1ccc(Cl)cc1,8%[25.7 µM],·
CC1=CN2C(=N)/C(=C/c3ccc([N+](=O)[O-])o3)C(=O)N=C2S1,?,13µM*
O=c1cc(/C=C/c2ccccc2)oc2ccccc12,·,5µM*
COc1ccc2c(c1)c(CC(=O)NCc1ccc3c(c1)OCO3)c(C)n2C(=O)c1ccc(Cl)cc1,-7%,·
SMILES,ERK EGF inh,NPSR antag
COc1ccc(C2c3c(ncn(CCCN4CCOCC4)c3=N)Oc3ccc4ccccc4c32)cc1OC (configuration not stated),6%[57.5 µM],10µM*
CCOC(=O)C1CCN(Cc2ccc(O)c3ncccc23)CC1,·,2.5µM*
C[n+]1c(/C=C/c2ccc3c(c2)OCO3)ccc2ccccc21,-2%,1%
COc1ccc2c(c1)O[C@@H](c1ccc3c(c1)OCO3)[C@H](OC(=O)NCc1ccc3c(c1)OCO3)C2=O,2%,·
COc1ccc(Nc2ccnc(Nc3ccc(OC)cc3)n2)cc1,35µM*,11%
COC(=O)[C@H](COC(C)(C)C)NC(=O)O[C@@H]1C(=O)c2cc(OC)ccc2O[C@H]1c1cccc(OC)c1,-10%,·
C=C(C(C)=O)C(O)c1ccc(C(F)(F)F)cc1 (configuration not stated),-4%,·
COc1ccc(-n2c(-c3ccc(Cl)cc3)c[n+]3c2CCc2ccccc2-3)cc1,8%,-15%
CN(C1=C(N2CCOCC2)C(=O)c2ccccc2C1=O)c1ccccc1,11µM*,-24%
CC(C)C[C@H](NC(=O)C1OC1C(=O)O)C(=O)NCCCCN=C(N)N (some centres not stated),2%,-10%[46.1 µM]
COC(=O)C1(C(=O)OC)Cc2conc2[C@H]1c1ccccc1,-2%,·
CCOC(=O)c1sc(N/N=C/c2ccccc2)nc1C,-5%,-6%
CCOC(=O)CSc1c(-c2ccc(Cl)cc2)[nH]c2ccccc12,1%,-48%
O=[N+]([O-])c1ccccc1Nc1c2ccccc2nc2ccccc12,?,-17%
Cc1ccc(C2C3=C(CC(C)(C)CC3=O)N=C3c4ccccc4C(=O)C32)cc1 (configuration not stated),0%,-49%
C=CCOC(=O)N[C@H](/C(C(=O)OC)=C(\C)NCc1ccccc1)c1ccc(Br)cc1,-1%,·
CCCCC/C=C\C/C=C\C/C=C\CCCCCCC(=O)NC(C)C(=O)O (configuration not stated),-12%,·
COCCCn1cnc2c(c1=O)c1nc3ccccc3nc1n2-c1ccc(C)cc1,·,-12%[46.1 µM]
CC(=O)O[C@]1(C(C)=O)CC[C@H]2[C@@H]3C=C(Cl)C4=CC(=O)CC[C@]4(C)[C@H]3CC[C@@]21C,?,5µM*
COc1ccccc1NC1=C(NC(C)=O)C(=O)c2ccccc2C1=O,?,-37%
O=[N+]([O-])c1cc(/C=N\Nc2nccs2)ccc1O,·,2.5µM*

# Source: PubChem
